# Assay outcomes from PubChem.
# TDP1 cell CPT: qHTS for Inhibitors of human tyrosyl-DNA phosphodiesterase 1 (TDP1): qHTS in cells in presence of CPT. chicken DT40 Tdp1-/-;hTDP1 cells + 20 nM CPT, ATP luminescence, 48 h. Potency, µM (series often up to 46.2 µM), usual class: inhibitors. 420,000 compounds, 12% hits; note: nearly all actives have a fitted effect of over 55% in size
#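 Chicken DT40 Tdp1-/- cells stably complemented with human TDP1 were seeded at 400 cells/well in medium containing 20 nM camptothecin, exposed to pin-transferred compounds, and grown at 37 °C for at least 48 hr. Viability was read as ATP luminescence.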
# HT1080 IDH1KD tx: qHTS for induction of synthetic lethality in tumor cells producing 2HG: qHTS for the HT-1080-IDH1KD cell line; AID 686971, 2013; HT-1080 IDH1 knockdown viability, ATP luminescence, 48 h; 360,000 compounds, 2% hits; Potency, µM (titrated, usually from 46.1 µM), hits mostly cytotoxic
#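 In this qHTS, HT-1080 cells depleted of IDH1 are exposed for 48 h at 37 °C to compound titrations. Toxicity is scored from CellTiter-Glo luminescence, with DMSO as full viability and medium alone as none.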
# HT1080-NT tox: qHTS for induction of synthetic lethality in tumor cells producing 2HG: qHTS for the HT-1080-NT fibrosarcoma cell line; HT-1080-NT fibrosarcoma viability, CellTiter-Glo ATP luminescence, 48 h; Potency, µM (series often up to 46.1 µM), usual class: cytotoxic; 360,000 compounds, 1.6% hits;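 note: NT is the 2HG producing partner of a matched IDH1 knockdown line; nearly all actives have a fitted effect of over 55% in size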
#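 Viability of the 2HG-overproducing fibrosarcoma line after 48 hours of compound exposure at 37 degrees C was determined by luminescence with CellTiter-Glo, and concentration-effect curves were then fitted and categorized.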
# TDP1 cell noCPT: qHTS for Inhibitors of human tyrosyl-DNA phosphodiesterase 1 (TDP1): qHTS in cells in absence of CPT; Potency, µM (doses to about 46.2 µM), most hits filed as inhibitors; AID 686978, 2013; 420,000 compounds, 15% hits; DT40 Tdp1-/- hTDP1 cells, no CPT, ATP luminescence, 48 h; note: nearly all actives have a fitted effect of over 55% in size
#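 Seeded 400 DT40-hTDP1 cells/well (vehicle DMSO, no 20 nM CPT); pinned compounds; ≥48 hr at 37 °C; CellTiter-Glo luminescence as viability measure.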
# IL1B secr inh: qHTS for Inhibitors of Inflammasome Signaling: IL-1-beta AlphaLISA Primary Screen; activity change, % at 57.5 µM; 360,000 compounds, 4.7% hits; THP-1 LPS/ATP IL-1B secretion, AlphaLISA, 16 h; hits give low values; AID 743279, 2014; in the data active = activity change below about -50%; inconclusive = mostly about -30% to -49%
#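 THP-1 cells pretreated 1 hr with compounds (up to 57.5 uM final), then stimulated with LPS (250 ng/mL final) plus ATP (1.25 mM final); secreted IL-1B measured by AlphaLISA after 16 hr, decreased signal indicating inhibition.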
# A number is an active result; 0 = inactive; ? = inconclusive; - = no result shown; ! = not active in a repeat; [ ] = remark or other dose. Only some compounds are listed: those with a hit (about 19% of all), similar ones and a draw of the others. Unless noted, calls come from the whole dose curve; as a rule, active = well fitted curve in the direction sought with a large enough effect; inconclusive = small, poorly fitted or top-dose-only effect, or another doubt; inactive = no such curve, though single readings can be large; an effect the other way counts as inactive or inconclusive.
SMILES,TDP1 cell CPT,HT1080 IDH1KD tx,HT1080-NT tox,TDP1 cell noCPT,IL1B secr inh
CCOC(=O)c1ccccc1NC(=O)c1c(F)c(F)c(F)c(F)c1F,?,0,0,0,-69.4
CCOc1ccc(-c2nonc2NC(=O)c2oc3cc(C)ccc3c2C)cc1,23µM,-,-,?,-
COC(=O)C1CCN(c2ccc([N+](=O)[O-])cc2)CC1,0,0,0,0,0
Cc1ccc(Nc2nc(C)nc3c2oc2ccccc23)cc1,?,0,0,?,-
O=C(OCN1C(=O)c2ccccc2C1=O)c1cc(S(=O)(=O)N2CCOCC2)ccc1F,0,0,0,0,-57.2
CCOc1ccc(N2C(=O)C3C(c4ccccc4F)NN(C(=O)c4ccc(C)cc4)C3C2=O)cc1 (stereo not drawn),0,0,0,0,0
CCCCCCSc1ccc(-c2nc3ccc(C)cn3c2NCc2ccccc2)cc1OC,16.4µM,?,0,18.4µM,-52.7!
O=C(CCN1CCN(c2ccccc2)CC1)N/N=C/c1ccc(O)c(O)c1O,?,0,0,?,0
Cn1cc(/C=N/NC(N)=S)c2ccccc21,13µM,0,0,3.3µM,0
CCCC[C@@H]1Cc2[nH][nH]c(=O)c2[C@H](c2ccc3ccccc3c2)O1,0,23.1µM,0,18.4µM,0
COc1cccc(/C=C2/SC(=S)N(CC(=O)Nc3nccs3)C2=O)c1,0,-,-,0,-
O=C1C=C(Nc2ccc(Cl)cc2)CC(c2ccc(Cl)cc2)C1 (stereo not drawn),?,0,?,?,-84.8
Fc1ccc(-c2n[nH]c(=S)n2Cc2ccccc2)cc1,0,0,0,0,0
CCOc1ccc(N(C(=O)/C=C/C(=O)Nc2cc(C)on2)C(C(=O)NC2CCCC2)c2ccccc2C)cc1 (stereo not drawn),16µM,0,0,16µM,0
Cn1cnc2c(=O)oc3ccc(S(=O)(=O)N4CCN(c5cccc(C(F)(F)F)c5)CC4)cc3c21,0,-,-,0,-
COc1ccc(/C=N/NC(=O)CN(CCc2ccccc2)S(=O)(=O)c2ccc(NC(C)=O)cc2)cc1OC,?,0,0,?,0
CC(=O)c1ccc(N2CCN(S(=O)(=O)c3csc(C(N)=O)c3)CC2)cc1,0,?,0,0,0
CCOC(=O)N1CCN(CCC(=O)c2ccc(Cl)cc2)CC1,2.31µM,0,?,3.26µM,0
O=C(COC(=O)c1ccccc1NC(=O)c1ccccc1)c1cccc([N+](=O)[O-])c1,0,0,0,0,0
CCOc1ccc(NS(=O)(=O)c2ccc(C(=O)N3CCCCCC3)cc2)cc1,15µM,0,0,18µM,0
COCCNCC(=O)Nc1nc(C)cs1,0,0,0,0,0
CCOc1ccc(N(CC(=O)Nc2nccs2)S(=O)(=O)c2c(C)[nH]c(=O)[nH]c2=O)cc1,0,0,0,0,0
CN(Cc1ccccc1)S(=O)(=O)c1nnc(NC(=O)c2cccc(Cl)c2)s1,15µM,-,-,13µM,-
CC(C)OCCCNC(=O)NC(=O)c1ccc(Cl)cc1,?,0,0,26µM,0
CCN(CC)c1c(C)nc2ccc(C(=O)NCc3ccc4c(c3)OCO4)cn12,0,0,0,?,0
SMILES,TDP1 cell CPT,HT1080 IDH1KD tx,HT1080-NT tox,TDP1 cell noCPT,IL1B secr inh
CCN(c1ccc(OC)cc1)S(=O)(=O)c1ccc2c(c1)CC(C)N2C(=O)C1CC1 (stereo not drawn),21µM,0,0,18µM,?
O=C(c1ccc(Cl)cc1)C1CCCN(C(=O)/C=C/c2ccccn2)C1 (stereo not drawn),23.1µM,0,0,20.6µM,0
CCOC(=O)N1CCN(CCC(=O)c2ccc(Br)cc2)CC1,2.91µM,?,?,7.31µM,0
CCCCN1C(=O)C(=O)c2cc(Cl)ccc21,1.03µM,20.6µM,25.9µM,0.82µM,0
Cc1cccc(N2CCN(C(=O)c3ccc(CNc4c(N5CCC(C)CC5)c(=O)c4=O)cc3)CC2C)c1 (stereo not drawn),20.6µM,0,0,?,0
CCOc1ccsc1C(=O)O,0,0,0,0,0
CCOc1ccc2[nH]c(C(=O)N/N=C/c3cc(OC)c(OC)c(OC)c3)cc2c1,?,0,0,16µM,-79
CCOC(=O)c1[nH]c(C)c(C(=O)OCC(=O)NCc2ccc(OC)c(OC)c2)c1C,?,0,0,?,0
